# High-throughput results from PubChem.
# Compounds with a hit are over-represented: about 2.9% of the library has one in this group of screens.
# ADAM10 inh = inhibits human ADAM10; O14672; recombinant ADAM10, EDANS/DABCYL FRET peptide cleavage, 3 h; inhibition, % at 7 µM; 370,000 tested, 0.62% active;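 active = inhibition above a per-campaign cutoff equal to the mean of compounds falling between control-based bounds plus 3 SD, cut at about 20% in these data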;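 note: 0% = DMSO wells while the 100% control is not disclosed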
# Target sequence (O14672 214-748 limits assumed): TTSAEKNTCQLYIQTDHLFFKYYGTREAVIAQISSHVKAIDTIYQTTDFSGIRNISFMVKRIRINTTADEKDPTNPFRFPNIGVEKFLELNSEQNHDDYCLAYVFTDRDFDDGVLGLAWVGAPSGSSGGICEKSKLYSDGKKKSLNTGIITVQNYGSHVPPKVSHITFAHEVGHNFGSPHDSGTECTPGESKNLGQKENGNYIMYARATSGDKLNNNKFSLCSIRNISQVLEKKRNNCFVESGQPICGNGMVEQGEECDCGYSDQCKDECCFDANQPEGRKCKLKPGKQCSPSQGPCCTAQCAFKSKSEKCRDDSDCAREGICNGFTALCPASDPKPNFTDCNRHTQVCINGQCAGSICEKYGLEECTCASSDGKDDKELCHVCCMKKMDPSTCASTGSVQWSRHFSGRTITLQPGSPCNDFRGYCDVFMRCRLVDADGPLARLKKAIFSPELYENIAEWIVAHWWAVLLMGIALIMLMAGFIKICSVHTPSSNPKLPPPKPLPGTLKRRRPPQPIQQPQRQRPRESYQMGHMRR
# PLC-gamma1 inh = blocks human PLC-gamma1 enzyme activity | P19174 | purified PLC-gamma1, fluorogenic substrate, fluorescence | 370,000 tested, 0.84% active | inhibition, % at 12.2 µM; in the data active = inhibition above about 9.5%
# PLCb3 inh = inhibitors of human phospholipase C beta3; Q01970; Purified PLC-beta3, fluorogenic substrate, fluorescence; inhibition, % at 12.2 µM; 370,000 tested, 0.18% active; AID 720704; in the data active = inhibition above about 11%;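 note: 0% = median of compound wells on plate and 100% = full blocker control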
# proKLK7 act = proKLK7 (human) activation, primary screen | P49862 | AID 652039 | purified proKLK7, EDANS-DABCYL substrate fluorescence; 100% is mature enzyme control, 0% vehicle | 370,000 tested, 0.9% active | activation, % at 7 µM;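 active = activation above the mean of all tested compounds plus 3 SD, computed per campaign excluding outliers beyond control limits, cut at about 13% in these data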
# ADAM17 inh = inhibitors of human ADAM17. inhibition, % at 6.95 µM. 370,000 tested, 0.83% active. recombinant ADAM17, EDANS/DABCYL FRET peptide cleavage. P78536;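 active = inhibition above the mean of compounds lying between control limits plus 3 SD, set per campaign, cut at about 8.5% in these data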;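 note: 0% = DMSO-only wells as the low control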
# ADAM10 confirm = human ADAM10 inhibition, confirmation. shares compounds with ADAM10 inh. ADAM10 QFRET peptide cleavage, EDANS fluorescence. inhibition, % at 6.95 µM. 2,100 tested, 1% active. AID 743208;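 active = inhibition above about 20% chosen separately for each screening run, limit read from the data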;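 note: 0% = DMSO wells and 100% = marimastat wells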
# ADAM17 ctr = ADAM17 inhibition, counter-screen for ADAM10 exosite hits. shares compounds with ADAM10 inh. ADAM17 QFRET peptide cleavage, EDANS fluorescence. inhibition, % at 6.95 µM. 2,100 tested, 0.5% active. AID 743214;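 active = mean triplicate inhibition above the solvent-only control wells' mean plus 3 SD, cut at about 12% in these data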;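 note: 0% = DMSO wells and 100% = marimastat wells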
# ADAM10 ctr = ADAM10 inhibition, counter-screen for ADAM17 exosite hits. shares compounds with ADAM17 inh. inhibition, % at 6.95 µM. 2,900 tested, 47% active. recombinant ADAM10, EDANS/DABCYL FRET peptide cleavage, 3 h. AID 743256;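 active = mean inhibition over the triplicate runs exceeds the activity threshold set in the earlier primary screen, cut at about 20% in these data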;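 note: 0% = DMSO wells and 100% = marimastat wells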
# ADAM17 confirm = confirmation of inhibitors of human ADAM17; shares compounds with ADAM17 inh; AID 743257; inhibition, % at 6.95 µM; recombinant ADAM17, EDANS/DABCYL QFRET peptide cleavage; 2,900 tested, 65% active;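 active = mean inhibition across replicates above the hit cutoff set in the primary screen, cut at about 8.5% in these data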;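 note: 0% = DMSO wells and 100% = marimastat wells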
# An asterisk follows results filed as active; nt = no result shown.
SMILES,ADAM10 inh,PLC-gamma1 inh,PLCb3 inh,proKLK7 act,ADAM17 inh,ADAM10 confirm,ADAM17 ctr,ADAM10 ctr,ADAM17 confirm
O=C(OC12CCCN(C1)/C(=C/c1cccc(Cl)c1)C2)c1ccc(F)cc1 (stereo not given),1.6,2.0,-2.8,0.0,3.6,nt,nt,nt,nt
O=C(O)CCC(=O)NNC(=O)CCC1CCCCC1,-4.1,-1.4,3.3,-0.2,2.5,nt,nt,nt,nt
CC(O)(c1cccc(F)c1)c1nc(-c2cccc(C(F)(F)F)c2)cs1 (stereo not given),23.2*,4.3,0.7,-0.4,11.1*,6.6,1.6,45.4*,28.1*
CCOc1ccc(CCNC(=O)c2cc3ccsc3n2C)cc1OCC,-7.3,6.6,2.3,-0.5,-5.9,nt,nt,nt,nt
CCCc1nc2ccccc2c(=O)n1CC(=O)c1ccc(F)cc1,6.8,-1.3,-0.7,0.7,3.3,nt,nt,nt,nt
CCCCC[C@H](C)N1C[C@@H](COCc2ccccc2)Oc2cc(N3CCC[C@H]3C(N)=O)ccc2S1(=O)=O,22.5*,0.6,-5.6,0.1,11.3*,9.6,2.4,38.5*,23.0*
O=C(Nc1ccc(F)c(C(F)(F)F)c1)Nc1nnc(-c2ccncc2)s1,-113.8,-1.1,-11.1,nt,-32.4,nt,nt,nt,nt
CCOC(=O)[C@@H]1CSCCS(=O)(=O)N1C(=O)[C@H](Cc1ccccc1)NC(=O)OC(C)(C)C,1.9,0.0,1.0,-0.5,-0.5,nt,nt,nt,nt
CC(=O)c1c(C)[nH]c(C(=O)Nc2ccccc2C)c1C,-2.3,1.5,-2.3,nt,-5.7,nt,nt,nt,nt
C[C@@H]1CN([C@@H](C)CO)C(=O)Cc2cc(NC(=O)Nc3ccc(C(F)(F)F)cc3)ccc2O[C@@H]1CN(C)S(=O)(=O)c1ccc(Cl)cc1,35.2*,2.1,4.6,0.1,15.0*,9.3,3.1,51.4*,27.2*
CCOC(=O)[C@]12CCC=C1N(Cc1cccc3ccccc13)C(=O)[C@H](CC(=O)NCC1CCCCC1)C2,4.0,0.2,-0.9,-0.5,2.5,nt,nt,nt,nt
CCCCCCn1c(=O)n2n(c1=O)C[C@]1(OC(=O)NCc3ccccc3F)CN(S(=O)(=O)c3ccc(C)cc3)C[C@]1(O)C2,37.4*,7.2,4.4,0.2,13.5*,4.4,1.5,32.7*,15.9*
O=C(CC1C(=O)NCCN1Cc1cccc(F)c1)NCCCCCN1CCOCC1 (stereo not given),-13.0,-7.6,-17.4,0.7,-5.1,nt,nt,nt,nt
O=C(N/N=C/c1ccc(Br)o1)/C(=C/c1ccc([N+](=O)[O-])cc1)NC(=O)c1ccccc1,30.6*,-12.4,-8.6,-1.2,13.4*,1.9,0.9,32.1*,17.4*
O=C(NNC(=O)C1CCN(S(=O)(=O)c2ccc(Cl)cc2)CC1)c1ccc(Cl)cc1,4.1,1.8,0.0,-0.1,-1.3,nt,nt,nt,nt
CCCCCOC(=O)Nc1ccc(S(=O)(=O)Nc2cccc([N+](=O)[O-])c2)cc1,26.7*,2.1,2.9,0.6,11.0*,2.8,2.3,23.8*,12.7*
CCOc1ccc(-c2[nH]ncc2Oc2cccc(OC)c2)c(O)c1,23.6*,1.7,1.2,-0.2,10.6*,7.4,2.8,34.7*,20.4*
CC(C)OC(=O)C1=CNCC(C)(C)c2c1[nH]c1cc(F)ccc21,-10.2,-23.4,-30.0,nt,2.1,nt,nt,nt,nt
CCc1nc2ccc(C(=O)Nc3ccc(OC)c(OC)c3)cn2c1N(CC)Cc1cccc(Br)c1,25.8*,-37.9,-53.6,-0.6,12.1*,10.9,3.6,10.7,9.8*
COc1ccc(NC(=O)Nc2cc(C)nn2-c2ccccc2)cc1,-1.2,-1.4,0.7,-0.1,-1.4,nt,nt,nt,nt
CCOC(=O)[C@@]12CN(C(=O)OC(C)(C)C)CC=C1N(Cc1ccc(OC)cc1)C(=O)[C@H]2CC(=O)NCCCCc1ccccc1,21.7*,0.8,3.4,0.9,8.7*,6.2,1.8,19.4,10.2*
Cc1ccc(-n2c(SCC(=O)c3ccc(F)cc3)nnc2-c2cccnc2)cc1,5.7,3.5,3.7,-0.2,1.4,nt,nt,nt,nt
Cc1ccccc1-c1cnc(C(O)c2ccc(-c3ccccc3)cc2)[nH]1 (stereo not given),23.0*,0.8,-4.8,0.8,9.1*,6.1,1.9,14.4,8.1
COc1ccc(N(CC(=O)NC2CCCCC2)S(=O)(=O)c2cccnc2)cc1,-11.0,-0.1,0.8,-0.6,0.9,nt,nt,nt,nt
COc1ccc(Cn2cc(F)c(=O)n(C)c2=O)cc1[N+](=O)[O-],-1.5,4.1,-5.5,0.4,-0.4,nt,nt,nt,nt
SMILES,ADAM10 inh,PLC-gamma1 inh,PLCb3 inh,proKLK7 act,ADAM17 inh,ADAM10 confirm,ADAM17 ctr,ADAM10 ctr,ADAM17 confirm
Cc1ccccc1-c1ccc2c(c1)[C@@H]1C[C@H](N(C)C(=O)c3ccco3)[C@H]([C@H](C)O)CN1CC2,-61.3,-76.1,-90.3,2.6,-14.8,nt,nt,nt,nt
CCn1c2ccccc2c2cc(NS(=O)(=O)c3ccccc3C)ccc21,24.6*,8.1,2.1,-0.6,9.4*,5.9,2.9,20.9*,12.2*
CC(C)C[C@H]1CN=C(Nc2ccccc2)N1CCC1CCCCC1,-0.2,2.1,3.0,0.4,-0.8,nt,nt,nt,nt
O=C(Nc1ccc(N2CCCC2)c(S(=O)(=O)Nc2cccc(C(F)(F)F)c2)c1)c1cccs1,27.6*,-23.1,-33.0,-1.3,15.1*,15.3,5.0,41.6*,23.8*
Cc1ccc(C)c(OCCC(=O)OCC(=O)Nc2cc(S(=O)(=O)N3CCCCC3)ccc2C)c1,25.3*,1.2,-2.8,-0.1,10.6*,6.3,2.1,45.5*,20.7*
O=C1C=C(c2ccc(-c3ccccc3)cc2)C[C@@H](c2ccc(F)cc2)C1,-10.2,-0.3,-1.4,-0.3,-6.7,nt,nt,nt,nt
O=C(Nc1cccc(Cl)c1)OCCOCCOC(=O)Nc1cccc(Cl)c1,21.3*,5.1,-0.2,0.9,9.8*,3.8,1.8,19.5,13.3*
C/C(CC(=O)Nc1ccc(N(C)C)cc1)=N\NC(=O)c1ccc([N+](=O)[O-])cc1,3.1,0.2,-6.7,-0.1,-1.0,nt,nt,nt,nt
Cc1ccc([C@H]2C[C@H](n3cc(COC(=O)c4ccccc4)nn3)[C@@H](O)CN2Cc2cccs2)cc1,24.4*,1.4,-2.6,0.0,11.7*,6.1,2.1,11.8,9.2*
